Pol kappa inh: DNA polymerase kappa (human) inhibition; 0.53% of 400,000 active; Potency, µM (series often up to 107 µM), for inactives: at the top dose activity, negative = inhibition, actives largely listed as inhibitors; Q9UBT6; purified Pol kappa, fluorescent DNA synthesis assay, 10 min; note: % is set by controls: 0 for no effect and ±100 for the full control effect
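Kinetic fluorescence readout at 0 and 10 min followed reaction start with substrate at 50 nM final. Beforehand, enzyme (10 nM Pol kappa) stood 15 min with compound at room temperature; buffer-only wells were negative controls.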
POLH inh: DNA polymerase eta (human) inhibition; Q9Y253; recombinant Pol eta, fluorescent DNA replication assay; Potency, µM (doses to about 114 µM), for the others: at the highest dose activity change, negative = inhibition, hits mostly inhibitors; 1.2% of 390,000 active; AID 588591; note: % is set by controls: 0 for no effect and ±100 for the full control effect
Target sequence (Q9Y253 whole entry, looked up): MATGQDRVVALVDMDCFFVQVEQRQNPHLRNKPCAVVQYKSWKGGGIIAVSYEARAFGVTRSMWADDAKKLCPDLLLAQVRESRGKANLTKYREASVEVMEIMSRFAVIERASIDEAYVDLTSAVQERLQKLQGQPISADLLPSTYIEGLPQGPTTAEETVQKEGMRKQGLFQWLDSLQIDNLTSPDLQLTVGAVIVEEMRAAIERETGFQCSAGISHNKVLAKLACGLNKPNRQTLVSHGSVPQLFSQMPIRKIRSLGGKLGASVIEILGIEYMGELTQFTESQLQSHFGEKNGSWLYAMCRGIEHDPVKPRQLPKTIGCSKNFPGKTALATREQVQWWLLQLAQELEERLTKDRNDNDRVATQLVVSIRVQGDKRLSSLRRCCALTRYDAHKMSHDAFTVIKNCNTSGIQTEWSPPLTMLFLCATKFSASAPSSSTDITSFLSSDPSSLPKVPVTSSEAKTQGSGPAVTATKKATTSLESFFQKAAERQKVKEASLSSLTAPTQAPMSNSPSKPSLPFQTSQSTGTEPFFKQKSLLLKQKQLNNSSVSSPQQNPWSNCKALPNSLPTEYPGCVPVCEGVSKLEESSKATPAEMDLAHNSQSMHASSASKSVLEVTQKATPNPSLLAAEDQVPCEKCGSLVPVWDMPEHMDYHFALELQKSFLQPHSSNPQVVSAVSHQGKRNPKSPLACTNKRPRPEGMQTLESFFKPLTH
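Fluorescent replication assay: 50 nM final substrate added after a 15 min room-temperature compound preincubation with 10 nM enzyme. Signal taken at 0 min and again at 10 min.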
FEN1 inh: blocks human flap endonuclease 1; P39748; Recombinant FEN1 flap cleavage, fluorescence, 15 min; Potency, µM (highest dose often 114 µM), without a hit: at the highest dose activity change, negative = inhibition, most hits filed as inhibitors; 0.35% of 390,000 active; note: % is set by controls: 0 for no effect and ±100 for the full control effect; nearly all actives have a fitted effect of over 65% in size
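Compounds are tested as a concentration series against 10 nM FEN1; after a 15 min room-temperature preincubation, 50 nM substrate starts cleavage, with plate reads at 0 and 15 min. Normalized responses are fitted by a Hill equation.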
POLB inh: inhibitors of human DNA polymerase beta | P06746 | Pol beta primer extension/strand displacement, fluorescence kinetic | Potency, µM (titrated, usually from 114 µM), without a hit: top-dose activity change, negative = inhibition, most hits filed as inhibitors | 1.3% of 340,000 active | AID 485314; note: % is set by controls: 0 for no effect and ±100 for the full control effect
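Enzyme-only controls used 10 nM Pol beta; buffer lacking enzyme served as negative control. Compound preincubated 15 min, then 50 nM substrate added; 0 and 10 min reads at room temperature.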
Tb PGK inh: T. brucei PGK inhibition; Potency, µM (top dose mostly 57.5 µM), for the others: top-dose activity change, negative = inhibition, usual class: inhibitors; PGK/GAPDH coupled, Kinase-Glo luminescence, 60 min; 0.043% of 380,000 active; P07378; note: % is set by controls: 0 for no effect and ±100 for the full control effect; nearly all actives have a fitted effect of over 60% in size
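Luminescent ATP detection (Kinase-Glo Plus) follows a 60-minute room-temperature incubation, with wells lacking PGK as controls. Buffer: 100 mM TEA (pH 7.6), 5 mM MgCl2, 0.01% Tween-20. Coupling enzyme GAPDH (100 nM final) supplies unstable 1,3-BPG in-well.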
Pol iota inh: inhibitors of human DNA polymerase iota | Q9UNA4 | Pol iota fluorescent replication assay, 10 min | Potency, µM (series often up to 115 µM), without a hit: at the highest dose activity, negative = inhibition, most hits filed as inhibitors | 1% of 390,000 active | AID 588590
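Pol iota at 10 nM preincubated 15 min with compounds at room temperature; reaction started with fluorescent substrate, 50 nM final. Fluorescence read kinetically at 0 and 10 min; buffer-only wells as negative control.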
An asterisk follows results filed as active; [ ] = another dose, or the depositor's remark. This is a sample that favours compounds with a hit; in the whole collection about 2.4% have one here. Calls come from the whole dose curve; as a rule, active = well fitted curve in the direction sought with a large enough effect; inconclusive = small, poorly fitted or top-dose-only effect, or another doubt; inactive = no such curve, though single readings can be large; an effect the other way counts as inactive or inconclusive. Potency is the fitted concentration of half-maximal effect.

COCc1c(Br)c(C)nc(OCC(=O)N/N=C/c2ccco2)c1C#N was read as Pol kappa inh -2%[60.1 µM], POLH inh 20%, FEN1 inh 17%, POLB inh 18µM*, Tb PGK inh -11% and Pol iota inh inconclusive.
Screening O=C1Nc2ccc(I)cc2C1=Cc1cc(Br)c(O)c(Br)c1 returned Pol kappa inh inconclusive, FEN1 inh 35µM* and Pol iota inh 45µM*.
Screening Cc1ccc2c(c1)N(CC(=O)NCc1ccccc1Br)C(=O)c1cccnc1O2 returned Pol kappa inh -4%, POLH inh 11%, FEN1 inh -2%, POLB inh -4%, Tb PGK inh -2% and Pol iota inh -24%.
COc1ccc(/C=C2\SC(=S)N(CCCC(=O)Nc3ccccc3C(=O)O)C2=O)cc1OC was read as Pol kappa inh 3%, POLH inh 89µM*, FEN1 inh -19%, POLB inh -1%, Tb PGK inh -11% and Pol iota inh inconclusive.
Screening O=C(Nc1ccc2nc(SCC(=O)N3CCCc4ccccc43)sc2c1)c1ccccc1 returned Pol kappa inh inconclusive, POLH inh -3%, FEN1 inh inconclusive, POLB inh inconclusive, Tb PGK inh inactive and Pol iota inh inconclusive.
`C=C1C(=O)[C@]23[C@H](O)[C@H]1CC[C@H]2[C@@]12COC3(O)[C@H](O)[C@@H]1C(C)(C)CC[C@@H]2O` gave Pol kappa inh -3%[60.1 µM].
Screening CCOc1ccc(C(=O)Nc2ccc(N3CCN(C(=O)c4ccco4)CC3)cc2)cc1Br returned Pol kappa inh -9%, POLH inh inconclusive, FEN1 inh -2%, Tb PGK inh 1% and Pol iota inh 25µM*.
CC1(C#CC[N+]2(C)CCCCC2)CCC2C(O1)c1ccccc1OC2(C)C (configuration not stated) was read as Pol kappa inh 5%, POLH inh -10%, FEN1 inh 2%, POLB inh 0%, Tb PGK inh -9% and Pol iota inh 40µM*.
Screening Cc1ccc2c(/C=C/c3ccc(N(C)C)cc3)ccnc2c1 returned Pol kappa inh -16%, FEN1 inh -10% and Pol iota inh 12%.
For Cc1ccccc1NC1=C/C(=N\S(=O)(=O)c2cccs2)c2ccccc2C1=O the results were Pol kappa inh -21%, POLH inh 11µM*, FEN1 inh -3%, POLB inh 26%, Tb PGK inh -22% and Pol iota inh 3.2µM*.
`COc1cc2sc3cc(NCc4ccc(C)o4)ccc3c(=O)c2cc1OC` gave Pol kappa inh 79µM*, POLH inh -22%, FEN1 inh 32µM*, Tb PGK inh -5% and Pol iota inh 22µM*.
`COc1ccccc1NC(=O)C1=C(C)Nc2c(C(=O)Nc3cccc(C)c3)cnn2C1c1ccccc1Cl` (configuration not stated) gave Pol kappa inh -4%, POLH inh -7%, FEN1 inh -9%, POLB inh 6%, Tb PGK inh -8% and Pol iota inh 24%.
Screening O=[N+]([O-])c1c(NCc2ccco2)ccc2nonc12 returned Pol kappa inh 1%, POLH inh -19%, FEN1 inh 3%, POLB inh 3.2µM*, Tb PGK inh 2% and Pol iota inh 63%.
For O=C(Cc1ccc(S(=O)(=O)N2CCOCC2)s1)Nc1ccc(N2CCOCC2)cc1 the results were Pol kappa inh 1%, POLH inh -23%, FEN1 inh 1%, POLB inh 32µM*, Tb PGK inh 2% and Pol iota inh 59%.
`CCN(CC)CCCNC(=O)c1ccc2c(c1)N(Cc1c(F)cccc1Cl)C(=O)c1ccccc1S2` gave Pol kappa inh -9%, POLH inh -15%, FEN1 inh 17%, POLB inh 3%, Tb PGK inh 6% and Pol iota inh 18%.
For Cc1ccc(C)n1-c1nnc(N2CCCC(C(=O)NCc3ccc(F)cc3)C2)s1 (configuration not stated) the results were Pol kappa inh -6%, POLH inh -10%, FEN1 inh -4%, POLB inh -13%, Tb PGK inh -6% and Pol iota inh 16%.
